# Screening data as filed in PubChem BioAssay.
# Compounds with a hit are over-represented: about 1.9% of the library has one in this group of screens.
# EBNA-1 inhibitor: EBNA-1 DNA-binding inhibitors, primary screen, biochemical, fluorescence polarization; 300,000 compounds, 0.34% hits; AID 1950, 2009; inhibition, % at 14.8 µM; in the data active means inhibition above about 28%
# Rev-erbA mod: modulators of Rev-erb alpha DNA binding, primary screen, biochemical, FITC-DNA, fluorescence polarization, uHTS; Nuclear receptor subfamily 1 group D member 1 (Homo sapiens), P20393; Rev-erbα–FITC-DNA binding, 90 min; activity, % at 10 µM; 370,000 compounds, 0.79% hits; AID 1259318, 2017;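 active means activity above about 14%, limit read from the data; passing the limit was not always enough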
# aDG glyco up: activators of alpha-DG glycosylation, primary screen, uHTS, Pro5-aDG cells, AlphaScreen. alpha-DG glycosylation AlphaScreen (IIH6); 0% Pro5, 100% B10-LARGE cell signal. activation, % at 10 µM. 360,000 compounds, 0.22% hits. AID 624168, 2012;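 active means activation of at least 8% versus controls, or a plate z-score of at least 8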;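 further: Pro5 are CHO cells carrying HIG-tagged alpha-DG that lacks glycosylation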
# ZTA DNA inh: ZTA (EBV) inhibition in EBNA-1 counter-screen. P03206. ZTA-DNA binding, fluorescence polarization. inhibition, % at 11 µM. 320,000 compounds, 0.15% hits; in the data active means inhibition above about 33%
# Target sequence (P03206 whole entry, looked up): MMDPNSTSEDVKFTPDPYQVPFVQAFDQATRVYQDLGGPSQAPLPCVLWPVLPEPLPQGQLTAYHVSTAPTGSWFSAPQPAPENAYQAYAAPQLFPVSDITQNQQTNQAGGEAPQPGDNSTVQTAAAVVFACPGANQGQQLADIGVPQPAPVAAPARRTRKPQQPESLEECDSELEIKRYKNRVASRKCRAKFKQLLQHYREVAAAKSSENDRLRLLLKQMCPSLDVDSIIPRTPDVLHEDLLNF
# NCF1 inh: p47phox/p22phox peptide binding inhibitors, primary screen, biochemical, uHTS, NADPH oxidase regulatory subunit | AID 1274, 2008 | 220,000 compounds, 0.53% hits | fluorescence polarization, 2 h | inhibition, % at 24.7 µM;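 active means inhibition above about 30%, limit read from the data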
# PG9 binder: binders of HIV-1 gp120 antibody PG9, primary screen, biochemical, TR-FRET; 360,000 compounds, 0.43% hits; TR-FRET gp120-PG9 antibody binding; inhibition, % at 6.7 µM; HIV-1 gp120 / PG9 antibody interaction; in the data active means inhibition above about 8.5%
# aDG glyco conf: alpha-DG glycosylation enhancers, retest, confirmation, single concentration, Pro5-aDG cells; shares compounds with aDG glyco up; IIH6 AlphaLISA; scaled to LARGE-overexpressing B10 cells as 100%; activation, % at 10 µM (by protocol); 600 compounds, 17% hits; AID 651671, 2012;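 active means activation of at least 7% in one or more replicates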;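 further: cells exposed to compound for two days before detection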
# Hits are given with their value; - = inactive; . = no result given.
SMILES,EBNA-1 inhibitor,Rev-erbA mod,aDG glyco up,ZTA DNA inh,NCF1 inh,PG9 binder,aDG glyco conf
CCCNC(=O)C[C@H]1CC[C@H]2[C@@H](COc3ccc(NC(=O)c4cncs4)cc3C(=O)N2C)O1,.,-,.,.,.,.,.
CCn1c2c(c(=N)c3ccccc31)CCC2,-,-,3.4,-,-,-,-
CC1CCCCC1NC(=O)Cc1ccc(S(=O)(=O)N2CCOCC2)s1 (stereo not given),-,-,6.0,-,.,-,-
CCCC[C@H](C(=O)N(C)c1ccccc1)[C@@H](O)c1ccc(Cl)cc1,.,-,.,.,.,.,.
CCOC(=O)c1sc2nc(C)nc(NCc3ccccc3OC)c2c1C,-,-,-,-,.,-,.
CCN(CC)C(=O)CC[C@@H]1CC[C@]2(CCCN(Cc3ccncc3)C2)O1,.,-,.,.,.,.,.
CCOC(=O)CC(=O)CSc1nc(N)c(C#N)c(-c2ccc(F)cc2)c1C#N,-,-,-,-,-,-,.
CCN(CC)c1ccc(C=Nn2c(C)nnc2C)cc1,.,-,.,.,.,.,.
CCOC(=O)c1cnc(SCC(=O)Nc2cc(OC)ccc2OC)nc1N,-,-,6.7,-,-,-,-
CC(C)C[C@@H]1COc2cccc(F)c2S(=O)(=O)N1C,.,-,.,.,.,.,.
C#CCNC(=O)C[C@@H]1C(=O)N(CC=C)/C2=C/CCCCC[C@]21C(=O)OCC,.,-,.,.,.,.,.
S=c1nc(-c2ccccc2)[nH]c2ccccc12,-,-,-,-,-,-,.
Cn1c(SCC(=O)N2CCCc3ccccc32)nnc1-c1ccccc1,-,-,3.7,-,-,-,-
CC(C)CN(C[C@@H](OP(=O)(O)O)[C@H](Cc1ccccc1)NC(=O)O[C@H]1CCOC1)S(=O)(=O)c1ccc(N)cc1,.,-,.,.,.,.,.
C=CCN1[C@H](CO)[C@H](c2ccc(Br)cc2)[C@@H]1C#N,.,-,.,.,.,.,.
O=C(Cn1ncc2c(=O)oc3ccccc3c21)NCC1COc2ccccc2O1 (stereo not given),-,-,8.2,-,-,-,-
COC(=O)C[C@H]1CC[C@@H]2[C@@H](COc3ccc(NC(=O)c4ccno4)cc3C(=O)N2C)O1,.,-,.,.,.,.,.
NC1CCCCC1N=Cc1c(O)n(CCc2ccc(F)cc2)c(=O)[nH]c1=O (stereo not given),.,-,-,.,.,-,.
C=CCN(C(=O)[C@@H](C)[C@@H](O)c1ccc2ccccc2c1)c1ccccc1,.,-,.,.,.,.,.
O=C(NC1CCN(Cc2ccccc2)CC1)C1CCN(S(=O)(=O)c2ccc(Cl)cc2)CC1,-,-,-,-,.,-,.
CCN1CCN(c2ccc(NC(=O)COc3ccc(Cl)cc3C)cc2)CC1,.,-,5.2,.,.,-,-
C/C(=N\Nc1nc(C)cc(-c2ccccc2)n1)c1ccc(C)o1,-,-,4.6,-,-,-,-
N=c1c2c(ncn1CCCO)Oc1c(ccc3ccccc13)C2c1ccccc1 (stereo not given),-,-,3.1,-,-,-,4.7
CCCCCCc1nc2ccccc2c(=O)n1NC(=O)c1c(O)c2c(n(CC(C)C)c1=O)CCCC2,-,-,6.3,-,-,-,-
CCc1ccc(NC(=S)NC2CC3CCCC(C2)N3Cc2cccs2)cc1 (stereo not given),-,-,4.0,-,-,-,-
CCCN(CC(=O)Nc1cc(Cl)cc(Cl)c1)CC(=O)Nc1ccc(F)c(F)c1F,-,-,5.9,-,-,-,-
O=C1C(Cl)=C(NCCCO)C(=O)c2ccccc21,-,-,8.7,-,-,-,3.2
Cc1nc(NC(C)c2ccccc2)c2oc3ccccc3c2n1 (stereo not given),-,-,6.7,-,-,-,-
COCCNc1nc(NCc2ccc(C(C)C)cc2)c2sccc2n1,.,-,7.3,.,.,-,-
O=C1CC(c2ccccc2)n2nc(NC(=O)C3CCCO3)nc2N1 (stereo not given),-,-,3.1,-,-,-,-
